JMJD2A Tudor: JMJD2A Tudor domain (human) inhibition; Potency, µM (top dose mostly 114 µM), actives largely listed as inhibitors; AlphaScreen JMJD2A-Tudor / H3K4me3 peptide binding; 390,000 compounds, 4.4% hits; AID 504339; further: nearly all actives have a fitted effect of over 50% in size
HP1b binding inh: inhibitors of HP1-beta chromodomain binding to methylated histone tails; P83916; AlphaScreen HP1-beta / biotin-H3K9me3 peptide binding; Potency, µM (titrated, usually from 114 µM), usual class: inhibitors; 390,000 compounds, 0.56% hits; AID 540317; further: nearly all actives have a fitted effect of over 70% in size
Target sequence (P83916 whole entry, looked up): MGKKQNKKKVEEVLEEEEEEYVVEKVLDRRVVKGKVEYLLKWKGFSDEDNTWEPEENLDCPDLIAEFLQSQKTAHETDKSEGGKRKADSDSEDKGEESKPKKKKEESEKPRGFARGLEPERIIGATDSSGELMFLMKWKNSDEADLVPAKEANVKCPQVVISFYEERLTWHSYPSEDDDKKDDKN
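HP1-beta protein (50 nM final) preincubated 30 min at room temperature with biotinylated H3(1-18)K9me3 peptide (50 nM) in PBS pH 7.4, 0.01% Tween-20, then compound added for 30 min. AlphaScreen streptavidin donor/nickel chelate acceptor beads (10 ug/mL final), 30 min dark, luminescence read.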
G9a inh: G9a (human) methyltransferase inhibition; AID 504332; Q96KQ7; 350,000 compounds, 8.8% hits; Potency, µM (top dose mostly 102 µM), hits mostly inhibitors; G9a H3K9 monomethylation, AlphaScreen, 2 h; further: nearly all actives have a fitted effect of over 75% in size
Target sequence (Q96KQ7 913-1193 limits assumed): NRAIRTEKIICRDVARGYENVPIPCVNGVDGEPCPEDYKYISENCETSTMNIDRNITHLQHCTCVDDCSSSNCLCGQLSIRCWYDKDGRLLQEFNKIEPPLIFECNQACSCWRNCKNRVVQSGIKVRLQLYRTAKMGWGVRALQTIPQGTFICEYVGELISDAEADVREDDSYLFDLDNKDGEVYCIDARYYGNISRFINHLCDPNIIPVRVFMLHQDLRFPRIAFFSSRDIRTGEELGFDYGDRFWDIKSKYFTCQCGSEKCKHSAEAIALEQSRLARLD
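Enzyme 20 nM + cpd, 15 min RT; add b-H3K9 pep 500 nM / SAM 20 uM; 2 h RT; anti-H3K9me1 Ab 0.5 ug/mL + SA donor / anti-rabbit acceptor beads 20 ug/mL each, 10 min; AlphaScreen read.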
Sfp PPTase inh: blocks B. subtilis Sfp PPTase activity | 310,000 compounds, 3.5% hits | Potency, µM, actives largely listed as inhibitors | Biochemical Sfp PPTase activity, qHTS;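 further: the enzyme is Sfp with the accession as filed and its product quenches rhodamine fluorescence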
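Sfp 15 nM + cpd, 15 min RT; start w/ rhodamine-CoA 5 uM, BHQ-2-YbbR 12.5 uM (final); 50 mM Hepes pH 7.6, 10 mM MgCl2, 0.01% NP-40, 0.01% BSA; read 525/598 nm at 0 and 30 min.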
BAZ2B block: BAZ2B (human) inhibition. Q9UIF8. AlphaScreen BAZ2B-H3K14Ac peptide displacement. Potency, µM (series often up to 114 µM), actives largely listed as inhibitors. 360,000 compounds, 4.4% hits. AID 504333; further: nearly all actives have a fitted effect of over 60% in size
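AlphaScreen displacement: compounds (up to 110uM) incubated 30 min at room temperature with a preformed 50 nM BAZ2B/50 nM biotinylated H3K14Ac peptide complex in PBS pH 7.4 with Tween-20. Donor and acceptor beads at 10 ug/mL final added, 20 min light-protected before reading.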
TDP1 block: blocks human tyrosyl-DNA phosphodiesterase 1; Q9NUW8; recombinant TDP1, AlphaScreen DNA substrate cleavage; Potency, µM (top dose mostly 130 µM), actives largely listed as inhibitors; 350,000 compounds, 0.28% hits; AID 485290; further: nearly all actives have a fitted effect of over 40% in size
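Recombinant E. coli-expressed Tdp1 (1 nM) preincubated with compound 15 min at RT, then 5'-biotin/3'-phosphotyrosine-FITC DNA substrate (15 nM) added for 5 min. AlphaScreen beads (10 ug/ml) added, 10 min RT; tyrosine-FITC cleavage read as signal loss.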
Numbers stand for hits; [ ] = another dose, or the depositor's remark. Only some compounds are listed: those with a hit (about 12% of all), similar ones and a draw of the others. The call rests on the fitted dose curve; in most records, active means well fitted curve in the direction sought with a large enough effect; inconclusive means small, poorly fitted or top-dose-only effect, or another doubt; inactive means no such curve, though single readings can be large; an effect the other way counts as inactive or inconclusive.

Results for COc1ccc2cc(CCNC(=O)c3ccc(Br)o3)c(=O)[nH]c2c1 ?
JMJD2A Tudor: inactive; HP1b binding inh: inactive; G9a inh: 50µM; Sfp PPTase inh: inactive; BAZ2B block: inactive; TDP1 block: inactive

How did O=C(O)c1cc(N/N=C/c2cccc3ccccc23)ccc1Cl do in these assays?
JMJD2A Tudor: inactive; HP1b binding inh: inactive; G9a inh: inconclusive; Sfp PPTase inh: inactive; BAZ2B block: inactive

How did CC1CCCN(CC(O)CN2CCN(CC(O)CN3CCCC(C)C3)C(C)C2)C1 (centres undefined) do in these assays?
JMJD2A Tudor: inactive; HP1b binding inh: inactive

Results for CC(C)c1ccc(NC(=O)C2C3C=CC4(O3)C2C(=O)N(CCCN2CCCCC2)C4C(=O)NC2CCCCC2)cc1 (centres undefined) ?
JMJD2A Tudor: inactive; HP1b binding inh: inactive; G9a inh: inactive; Sfp PPTase inh: inactive; BAZ2B block: inactive; TDP1 block: inactive

What do the screens show for `CCOC(=O)CSc1nnc(-c2ccoc2C)n1-c1ccc(OCC)cc1`?
JMJD2A Tudor: inactive; HP1b binding inh: inactive; G9a inh: inconclusive; Sfp PPTase inh: 56µM; BAZ2B block: inactive; TDP1 block: inactive

How did C[Si](C)(C)C#Cc1ccccc1NC(=S)Nc1ccccc1 do in these assays?
Sfp PPTase inh: 79µM; TDP1 block: inactive

Results for CCN(CC)CCOC(=O)c1ccc(NC(=O)c2nn(-c3ccc(C)cc3)c(=O)c3c2c2ccccc2n3C)cc1 ?
JMJD2A Tudor: inconclusive; HP1b binding inh: inconclusive; G9a inh: 3.2µM; TDP1 block: inactive

Results for CCc1c(C)sc(NC(=O)c2cc(-c3ccc(O)cc3)on2)c1C#N ?
JMJD2A Tudor: inactive; HP1b binding inh: inactive; G9a inh: 44.7µM; Sfp PPTase inh: inactive; BAZ2B block: inactive; TDP1 block: inactive

How did CCOc1ccc(NC(=O)COC(=O)c2ccc3ncsc3c2)cc1OCC do in these assays?
JMJD2A Tudor: inactive; HP1b binding inh: inactive; G9a inh: 45µM; BAZ2B block: inconclusive; TDP1 block: inactive

What do the screens show for `Cc1csc(SCC(=O)NC(=O)c2ccccc2)n1`?
JMJD2A Tudor: inactive; HP1b binding inh: inactive; G9a inh: inactive; BAZ2B block: inactive; TDP1 block: inactive

Results for N#Cc1ccccc1OCC(=O)N1CCN(S(=O)(=O)c2ccc(Cl)cc2)CC1 ?
JMJD2A Tudor: inactive; HP1b binding inh: inactive; G9a inh: inactive[2.33 µM]; BAZ2B block: inactive; TDP1 block: inactive

Results for O=C(CN1C(=O)NC2(CCCCC2)C1=O)Nc1nc2c(F)cc(F)cc2s1 ?
JMJD2A Tudor: inactive; HP1b binding inh: inactive; G9a inh: 50µM; BAZ2B block: inactive; TDP1 block: inactive

How did COc1cccc(C2/C(=C(\O)c3c(C)nc4c(C)cccn34)C(=O)C(=O)N2CCCN(C)C)c1 (centres undefined) do in these assays?
G9a inh: 50.1µM; Sfp PPTase inh: inactive; BAZ2B block: inactive; TDP1 block: inactive

What do the screens show for `CCCCc1cc(-c2n[nH]c(=S)o2)c2ccccc2n1`?
JMJD2A Tudor: inactive; HP1b binding inh: inactive; G9a inh: 4.47µM; Sfp PPTase inh: inactive; BAZ2B block: inconclusive

What do the screens show for `CSc1ccc(CNC(=O)C2CCC(=O)N(Cc3cccc(F)c3)C2)cc1` (centres undefined)?
JMJD2A Tudor: inactive; HP1b binding inh: inactive; Sfp PPTase inh: inactive; BAZ2B block: inactive; TDP1 block: inactive

How did Cc1ccccc1-n1c(SCC(=O)Nc2ccc(Cl)cc2F)nnc1-c1cc2occc2n1C do in these assays?
JMJD2A Tudor: inactive; HP1b binding inh: inactive; G9a inh: inconclusive; BAZ2B block: inactive; TDP1 block: inactive

Results for COc1ccc(N2CCN(S(=O)(=O)c3c(C(=O)N4CCOCC4)c(C)n(C)c3C)CC2)cc1 ?
JMJD2A Tudor: inactive; HP1b binding inh: inactive; G9a inh: inactive; Sfp PPTase inh: inactive; BAZ2B block: inactive; TDP1 block: inactive

How did CCOc1ccc(/C=N/NC(=O)CN2CCCCC2)cc1OCC do in these assays?
JMJD2A Tudor: inactive; HP1b binding inh: inactive; G9a inh: inactive; Sfp PPTase inh: inactive; BAZ2B block: inconclusive

How did Cc1ccc(NC(=O)C(=O)NCC(c2ccc3c(c2)OCO3)N2CCOCC2)c(C)c1 (centres undefined) do in these assays?
JMJD2A Tudor: inactive; HP1b binding inh: inactive; G9a inh: inactive; BAZ2B block: inactive; TDP1 block: inactive

What do the screens show for `CNC(=O)c1cnn2c(C)cc(C)nc12`?
JMJD2A Tudor: inactive

Results for Brc1cccc(OCCN2CCCCC2)c1 ?
JMJD2A Tudor: 20µM; HP1b binding inh: inconclusive; G9a inh: 7.1µM; Sfp PPTase inh: inconclusive; BAZ2B block: inconclusive; TDP1 block: inactive

How did COc1ccc(C2N(c3cc(C)on3)C(=O)C3CCCN32)cc1OC (centres undefined) do in these assays?
JMJD2A Tudor: 20µM; HP1b binding inh: inactive; G9a inh: inconclusive; Sfp PPTase inh: inactive; BAZ2B block: inconclusive; TDP1 block: inactive

What do the screens show for `O=C(O)CCNc1ccc2c(c1)OCCO2`?
JMJD2A Tudor: 44.7µM; HP1b binding inh: inactive; G9a inh: inconclusive; Sfp PPTase inh: 50.1µM; BAZ2B block: inactive; TDP1 block: inactive

Results for CCc1nnc2n1N=C(c1ccc(Cl)cc1)CS2 ?
JMJD2A Tudor: inactive; HP1b binding inh: inactive; G9a inh: inactive; Sfp PPTase inh: inactive; BAZ2B block: inactive

Results for CC(=O)Nc1cc(Br)ccc1O ?
JMJD2A Tudor: inactive; HP1b binding inh: inactive; G9a inh: inactive[0.501 µM]; Sfp PPTase inh: inactive; BAZ2B block: inactive; TDP1 block: inactive

How did COc1ccccc1NS(=O)(=O)c1cc([N+](=O)[O-])ccc1N/N=C/c1sc(N2CCOCC2)nc1-c1ccccc1 do in these assays?
JMJD2A Tudor: inactive; HP1b binding inh: inconclusive; G9a inh: 39.8µM; Sfp PPTase inh: inconclusive; BAZ2B block: inconclusive; TDP1 block: inactive

Results for CN(C)S(=O)(=O)c1cccc(COC(=O)CCNC(=O)c2ccc([N+](=O)[O-])cc2)c1 ?
JMJD2A Tudor: inactive; HP1b binding inh: inactive; G9a inh: inactive[2.33 µM]; BAZ2B block: inactive; TDP1 block: inactive

What do the screens show for `CC(C)Cn1c(SCc2nc3ccccc3c(=O)[nH]2)nc2ccccc2c1=O`?
JMJD2A Tudor: inactive; HP1b binding inh: inactive; G9a inh: inactive; Sfp PPTase inh: inactive; BAZ2B block: 89.1µM; TDP1 block: inactive

What do the screens show for `Cc1cc(C(=O)Nc2sc3c(c2C#N)CCC3)no1`?
JMJD2A Tudor: inactive; HP1b binding inh: inactive; G9a inh: inconclusive; Sfp PPTase inh: inactive; BAZ2B block: inactive; TDP1 block: inactive

Results for CC1(C)CC(=O)C2=C(C1)N(c1ccc(F)cc1)C(N)=C(C#N)C2c1cccs1 (centres undefined) ?
JMJD2A Tudor: inactive; HP1b binding inh: inactive; G9a inh: inactive[0.501 µM]; Sfp PPTase inh: inactive; BAZ2B block: inactive; TDP1 block: inactive

Bioassay records deposited in PubChem by National Center for Advancing Translational Sciences (NCATS).
